From ChEMBL document CHEMBL1157539, “Thousands of chemical starting points for antimalarial lead identification” (Nature, 2010)

These compounds were tested on Plasmodium falciparum (assay: GSK_TCMDC: Inhibition of Plasmodium falciparum 3D7 in whole red blood cells, using parasite LDH activity as an index of growth. Test compounds present at 2uM).
Type: functional

Row | Structure (SMILES) | Inhibition
1 | O=C(Nc1ccc(-c2cncc(NCCCN3CCCC3)c2)cc1)c1ccccc1 | 94%
2 | O=C(Cc1ccc(-c2ccccc2)cc1)N[C@H]1CCN(Cc2ccc(OCCCN3CCCCC3)cc2)C1 | 99%
3 | CN(N=Cc1ccccc1)C(=N)NCCCC#Cc1cccc(CN2CCCC2)c1 | 89%
4 | Clc1ccc(Nc2nc(NCc3ccccc3)nc(N/N=C/c3ccccn3)n2)cc1 | 99%
5 | Br.CC1(C)NC(N)=NC(=N)N1OCCCCCCOc1ccc(Cl)c2ccccc12 | 91%
6 | Cc1cccc(C)c1C1CCN(C2CCC(NC(=O)/C=C/c3ccccc3)CC2)CC1 (stereo not drawn) | 100%
7 | CCn1cc2c3c(cc(C(=O)N[C@@H](Cc4ccccc4)[C@H](O)CNCc4cccc(OC)c4)cc31)N(C)S(=O)(=O)CC2 | 99%
8 | CCC(C)(C)C1CCc2[nH]c3ccccc3c(=O)c2C1 (stereo not drawn) | 97%
9 | CC(C)(C)OC(=O)C1CCCN(Cc2ccc(-c3cccc(-c4nc5ccccc5[nH]4)c3)cc2)C1.O=C(O)C(F)(F)F (stereo not drawn) | 93%
10 | COC(=O)c1ccc2c(c1)nc(Nc1cccc(F)c1)n2CC(O)c1ccccn1 (stereo not drawn) | 99%
11 | CS(=O)(=O)N(c1ccccc1)c1cc(C(=O)N[C@@H](Cc2ccccc2)[C@H](O)CNC2CCCCC2)cc(N2CCCC2=O)c1 | 100%
12 | N#Cc1ccc(-c2ccc(C(=O)NCCCCN3CCC(n4cnc5ccccc54)CC3)cc2)cc1 | 94%
13 | CN(C)CCOc1cc(NC(=O)Nc2ccc(-c3ccccc3)cc2)ccc1I | 100%
14 | COc1ccc(-c2cccc(NC(=O)c3cccc(Cl)c3)c2)cc1CN1CCN(C)CC1.O=C(O)C(F)(F)F | 100%
15 | COc1cccc2cc(C(=O)N[C@@H](CC(C)C)C(=O)N[C@H](/C=N/NC(=O)c3ccccc3)Cc3c[nH]cn3)oc12 | 99%
16 | COc1cccc2cc(C(=O)N[C@@H](CC(C)C)C(=O)N[C@H](/C=N/NC(=O)N3CCN(C)CC3)CCc3ccccc3)oc12.Cl | 85%
17 | O=C(C=Cc1ccc(Cl)c(Cl)c1)NCCCCCN1CCC(CCCNC(=O)C2CC2c2ccccc2)CC1 (stereo not drawn) | 95%
18 | C(=NN=c1cc[nH]c2ccccc12)c1ccncc1 | 95%
19 | Cc1ccc(CNC(=O)[C@H](CC(C)C)Nc2cc(C)nc(NCC3CCCCC3)n2)cc1.O=C(O)C(F)(F)F | 96%
20 | CCOC(=O)NCC(=O)Nc1cccc(-c2cccc(-c3nc4cccc(C)c4[nH]3)c2)c1 | 88%

Row | Structure (SMILES) | Inhibition
21 | CCOc1ccc(-c2nc(NC(=O)CS(=O)(=O)c3ccccc3)sc2C)cc1 | 100%
22 | N=C(N)NCCCCN(Cc1ccccc1)c1ccccc1 | 100%
23 | CC[C@H](C)CNC(=O)c1ccnc(-c2cccc(CN(C)C3CCN(C)CC3)c2)c1.O=C(O)C(F)(F)F | 100%
24 | COc1ccc(CCn2c(=N)c(C(=O)NCc3ccc(C)cc3)cc3c(=O)n4ccccc4nc32)cc1 | 97%
25 | O=S(=O)(c1cc(Cl)ccc1Cl)N1CCCCC(c2ccc(C(F)(F)F)cc2)=N1 | 87%
26 | O=C(NCCN1CCCC1)N1CCCN(c2ncnc3cc(-c4ccc(F)cc4)sc23)CC1.O=C(O)C(F)(F)F | 81%
27 | CC1(C)N=C(N)N=C(N)N1c1cc(Cl)c(Cl)c(Cl)c1.CCS(=O)(=O)O | 93%
28 | CCN(CC)CC(O)CNc1c2ccc([N+](=O)[O-])cc2nc2cc(OC)c(OC)cc12.Cl (stereo not drawn) | 100%
29 | CC1CC(C)CN(CCCNc2ccc(C(=O)Nc3ccc(C(F)(F)F)cc3)cc2[N+](=O)[O-])C1 (stereo not drawn) | 100%
30 | Cc1cc(N[C@@H](Cc2ccccc2)C(=O)NCCc2ccccc2)nc(NCCc2cccs2)n1.O=C(O)C(F)(F)F | 99%
31 | CN1CCN(CCCN(Cc2cccc(-c3cccc(CNC4CCCC4)c3)c2)C(=O)CCC2CCCC2)CC1.O=C(O)C(F)(F)F | 100%
32 | C#CCNCc1ccc(-c2ccc(-c3nc4cc(C(F)(F)F)ccc4[nH]3)s2)cc1.O=C(O)C(F)(F)F | 98%
33 | O=C(/C=C/c1ccc(Cl)c(Cl)c1)NCCCCCN1CCC(NC(=O)Nc2ccc(Oc3ccccc3)cc2)C1 (stereo not drawn) | 99%
34 | Br.CCC(CCON1C(N)=NC(N)=NC1(C)C)c1ccc(Cl)cc1 (stereo not drawn) | 94%
35 | CC1(C)N=C(N)N=C(Nc2ccc(Cl)cc2)N1.Cl | 97%
36 | CC1CN(c2ccnc3ccc(Sc4ccc(Oc5ccccc5)cc4)cc23)CC(C)N1.Cl (stereo not drawn) | 100%
37 | CC(C)(C)c1ccc2[nH]c(-c3ccc(/C=C/C(=O)NCc4ccc(Cl)c(Cl)c4)cc3)nc2c1 | 97%
38 | CC(C)Oc1ccc(C=CC(=O)Nc2noc3ccccc23)cc1 | 96%
39 | O=S(=O)(Nc1cccc(CCN2CCC(N3CCCCC3)CC2)c1)c1ccccc1C(F)(F)F | 82%

What follows are compounds tested on Plasmodium falciparum (assay: GSK_TCMDC: Inhibition of Plasmodium falciparum Dd2 in whole red blood cells, using parasite LDH activity as an index of growth. Test compounds present at 2uM).
Type: functional

Row | Structure (SMILES) | Inhibition
40 | O=C(Nc1ccc(-c2cncc(NCCCN3CCCC3)c2)cc1)c1ccccc1 | 49%
41 | O=C(Cc1ccc(-c2ccccc2)cc1)N[C@H]1CCN(Cc2ccc(OCCCN3CCCCC3)cc2)C1 | 27%
42 | CN(N=Cc1ccccc1)C(=N)NCCCC#Cc1cccc(CN2CCCC2)c1 | 3%
43 | Clc1ccc(Nc2nc(NCc3ccccc3)nc(N/N=C/c3ccccn3)n2)cc1 | 91%
44 | Br.CC1(C)NC(N)=NC(=N)N1OCCCCCCOc1ccc(Cl)c2ccccc12 | 94%
45 | Cc1cccc(C)c1C1CCN(C2CCC(NC(=O)/C=C/c3ccccc3)CC2)CC1 (stereo not drawn) | 45%
46 | CCn1cc2c3c(cc(C(=O)N[C@@H](Cc4ccccc4)[C@H](O)CNCc4cccc(OC)c4)cc31)N(C)S(=O)(=O)CC2 | 97%
47 | CCC(C)(C)C1CCc2[nH]c3ccccc3c(=O)c2C1 (stereo not drawn) | 96%
48 | CC(C)(C)OC(=O)C1CCCN(Cc2ccc(-c3cccc(-c4nc5ccccc5[nH]4)c3)cc2)C1.O=C(O)C(F)(F)F (stereo not drawn) | 27%
49 | COC(=O)c1ccc2c(c1)nc(Nc1cccc(F)c1)n2CC(O)c1ccccn1 (stereo not drawn) | 96%
50 | CS(=O)(=O)N(c1ccccc1)c1cc(C(=O)N[C@@H](Cc2ccccc2)[C@H](O)CNC2CCCCC2)cc(N2CCCC2=O)c1 | 97%
51 | N#Cc1ccc(-c2ccc(C(=O)NCCCCN3CCC(n4cnc5ccccc54)CC3)cc2)cc1 | 2%
52 | CN(C)CCOc1cc(NC(=O)Nc2ccc(-c3ccccc3)cc2)ccc1I | 45%
53 | COc1ccc(-c2cccc(NC(=O)c3cccc(Cl)c3)c2)cc1CN1CCN(C)CC1.O=C(O)C(F)(F)F | 48%
54 | COc1cccc2cc(C(=O)N[C@@H](CC(C)C)C(=O)N[C@H](/C=N/NC(=O)c3ccccc3)Cc3c[nH]cn3)oc12 | 90%
55 | COc1cccc2cc(C(=O)N[C@@H](CC(C)C)C(=O)N[C@H](/C=N/NC(=O)N3CCN(C)CC3)CCc3ccccc3)oc12.Cl | 73%
56 | O=C(C=Cc1ccc(Cl)c(Cl)c1)NCCCCCN1CCC(CCCNC(=O)C2CC2c2ccccc2)CC1 (stereo not drawn) | 12%
57 | C(=NN=c1cc[nH]c2ccccc12)c1ccncc1 | 27%
58 | Cc1ccc(CNC(=O)[C@H](CC(C)C)Nc2cc(C)nc(NCC3CCCCC3)n2)cc1.O=C(O)C(F)(F)F | 44%
59 | CCOC(=O)NCC(=O)Nc1cccc(-c2cccc(-c3nc4cccc(C)c4[nH]3)c2)c1 | 35%

Row | Structure (SMILES) | Inhibition
60 | CCOc1ccc(-c2nc(NC(=O)CS(=O)(=O)c3ccccc3)sc2C)cc1 | 59%
61 | N=C(N)NCCCCN(Cc1ccccc1)c1ccccc1 | 98%
62 | CC[C@H](C)CNC(=O)c1ccnc(-c2cccc(CN(C)C3CCN(C)CC3)c2)c1.O=C(O)C(F)(F)F | 33%
63 | COc1ccc(CCn2c(=N)c(C(=O)NCc3ccc(C)cc3)cc3c(=O)n4ccccc4nc32)cc1 | 16%
64 | O=S(=O)(c1cc(Cl)ccc1Cl)N1CCCCC(c2ccc(C(F)(F)F)cc2)=N1 | 68%
65 | O=C(NCCN1CCCC1)N1CCCN(c2ncnc3cc(-c4ccc(F)cc4)sc23)CC1.O=C(O)C(F)(F)F | 19%
66 | CC1(C)N=C(N)N=C(N)N1c1cc(Cl)c(Cl)c(Cl)c1.CCS(=O)(=O)O | 31%
67 | CCN(CC)CC(O)CNc1c2ccc([N+](=O)[O-])cc2nc2cc(OC)c(OC)cc12.Cl (stereo not drawn) | 100%
68 | CC1CC(C)CN(CCCNc2ccc(C(=O)Nc3ccc(C(F)(F)F)cc3)cc2[N+](=O)[O-])C1 (stereo not drawn) | 99%
69 | Cc1cc(N[C@@H](Cc2ccccc2)C(=O)NCCc2ccccc2)nc(NCCc2cccs2)n1.O=C(O)C(F)(F)F | 84%
70 | CN1CCN(CCCN(Cc2cccc(-c3cccc(CNC4CCCC4)c3)c2)C(=O)CCC2CCCC2)CC1.O=C(O)C(F)(F)F | 96%
71 | C#CCNCc1ccc(-c2ccc(-c3nc4cc(C(F)(F)F)ccc4[nH]3)s2)cc1.O=C(O)C(F)(F)F | 28%
72 | O=C(/C=C/c1ccc(Cl)c(Cl)c1)NCCCCCN1CCC(NC(=O)Nc2ccc(Oc3ccccc3)cc2)C1 (stereo not drawn) | 6%
73 | Br.CCC(CCON1C(N)=NC(N)=NC1(C)C)c1ccc(Cl)cc1 (stereo not drawn) | 95%
74 | CC1(C)N=C(N)N=C(Nc2ccc(Cl)cc2)N1.Cl | 0%
75 | CC1CN(c2ccnc3ccc(Sc4ccc(Oc5ccccc5)cc4)cc23)CC(C)N1.Cl (stereo not drawn) | 99%
76 | CC(C)(C)c1ccc2[nH]c(-c3ccc(/C=C/C(=O)NCc4ccc(Cl)c(Cl)c4)cc3)nc2c1 | 17%
77 | CC(C)Oc1ccc(C=CC(=O)Nc2noc3ccccc23)cc1 | 95%
78 | O=S(=O)(Nc1cccc(CCN2CCC(N3CCCCC3)CC2)c1)c1ccccc1C(F)(F)F | 32%
